The values that follow come from PubChem BioAssay (Tox21).

“And” between values parts separate entries of the source, which are not always exact repeats. Identical values can stand only once. A number with no mark means an inactive call. Inconclusive results are not listed. The source made the active and inactive calls. The call rests on the fitted dose curve.

Assay [1] concerns the target Acetylcholinesterase (Homo sapiens) (UniProt P22303). In words: Acetylcholinesterase (AChE) small molecule antagonists: colormetric cell-based qHTS assay (AID 1347395). Further: nearly all actives have a fitted effect of over 30% in size. Summed up:
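Colorimetric read-out: DTNB detects thiocholine released when cellular AChE in SH-SY5Y cells hydrolyses acetylthiocholine. Cells attached overnight, received compound for 30 min at 37 C, then substrate mix for 90 min at 37 C.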
A general note: qHTS replaces the single test concentration by a dilution series.

The target is the same in assay [2]. In words: Acetylcholinesterase (AChE) small molecule antagonists: enzyme-based qHTS assay (AID 1347397). Further: nearly all actives have a fitted effect of over 55% in size. The settings on record: Potency: AChE enzyme activity inhibition; outcome: AChE enzyme activity inhibition. Summed up:
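Tox21 library chemicals are tested in qHTS format against recombinant human AChE. The enzyme, dispensed at 50 mU/mL, sits with compound for 30 min at room temperature. A DTNB–acetylthiocholine cocktail follows, and colour is read after 10 min.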

Assay [3] has the same target. In words: Acetylcholinesterase (AChE) small molecule antagonists: fluorescence cell-based qHTS assay (AID 1347398). Further: nearly all actives have a fitted effect of over 50% in size. The note with it: Potency: AChE activity; outcome: AChE activity. Summed up: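 Cellular AChE inhibition: SH-SY5Y cells treated with test chemical for 30 min at 37 C, then acetylthiocholine hydrolysis followed over 40 min at room temperature via thiocholine-reactive Thiolite Green fluorescence (490/520 nm).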

The target is the same in assay [4]. Nature of the assay: Acetylcholinesterase (AChE) small molecule antagonists: enzyme-based qHTS assay with human liver microsomes (AID 1347399). Further: nearly all actives have a fitted effect of over 60% in size. The note with it: Potency: qHTS inhibition; outcome: qHTS inhibition. Summed up: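 Recombinant human AChE (50 mU/mL in the enzyme mix) and human liver microsomes (0.25 mg/mL final) were preincubated with compound and NADPH (0.25 mg/mL final) for 30 min at 37 C. Acetylthiocholine/DTNB was then added; thiocholine was read colorimetrically after 10 min at room temperature.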
On the % scale 0 is the no-effect control and ±100 the full control effect; potency means the concentration at half of the fitted maximal effect.

Chain of Acetylcholinesterase (Homo sapiens) (P22303 whole entry, looked up): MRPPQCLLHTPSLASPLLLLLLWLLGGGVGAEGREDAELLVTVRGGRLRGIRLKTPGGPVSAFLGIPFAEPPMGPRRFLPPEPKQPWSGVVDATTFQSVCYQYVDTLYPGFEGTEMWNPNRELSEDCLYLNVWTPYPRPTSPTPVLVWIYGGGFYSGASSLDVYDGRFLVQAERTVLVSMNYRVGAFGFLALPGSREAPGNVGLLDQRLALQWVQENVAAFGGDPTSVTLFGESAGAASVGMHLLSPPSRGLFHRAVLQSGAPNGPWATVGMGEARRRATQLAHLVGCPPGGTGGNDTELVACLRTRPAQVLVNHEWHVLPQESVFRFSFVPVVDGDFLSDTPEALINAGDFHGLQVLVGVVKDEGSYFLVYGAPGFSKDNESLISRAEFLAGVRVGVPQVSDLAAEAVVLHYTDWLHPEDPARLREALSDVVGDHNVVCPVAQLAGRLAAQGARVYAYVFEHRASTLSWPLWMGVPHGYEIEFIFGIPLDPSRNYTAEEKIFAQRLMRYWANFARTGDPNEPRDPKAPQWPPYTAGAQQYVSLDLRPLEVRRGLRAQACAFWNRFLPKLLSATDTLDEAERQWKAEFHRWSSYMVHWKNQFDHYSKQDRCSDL

On to `O=C(CCNNC(=O)c1ccncc1)NCc1ccccc1`, for which the Potency entry in assay [1], in assay [2], in assay [3] and in assay [4] was “inactive” throughout.
As to `CCc1nc(N)nc(N)c1-c1ccc(Cl)cc1`, the Potency result in assay [1], in assay [2], in assay [3] and in assay [4] was “inactive” each time.
Turning to `C[Si](C)(C)O[Si](C)(C)O[Si](C)(C)C`, the Potency entry in assay [1], in assay [2], in assay [3] and in assay [4] was “inactive” in each case.
Consider `CCCCC/C(=C\c1ccccc1)CO`, for which the Potency entry in assay [1], in assay [2], in assay [3] and in assay [4] was “inactive” each time.
Consider `CC(C=O)c1ccccc1` (stereo not given), for which the Potency result in assay [1], in assay [2], in assay [3] and in assay [4] was “inactive” throughout.
As to `CCCCC=O`, the Potency result in assay [1], in assay [2], in assay [3] and in assay [4] was “inactive” in each case.
As to `CC(C)=CCCC(C)CC(=O)O` (stereo not given), the Potency result in assay [1], in assay [2], in assay [3] and in assay [4] was “inactive” in each case.
With `COS(C)(=O)=O`, the Potency entry in assay [1], in assay [2], in assay [3] and in assay [4] was “inactive” in each case.
Regarding `C/C=C/C(=O)CCCC`, the Potency result in assay [1], in assay [2], in assay [3] and in assay [4] was “inactive” in each case.
Take `C[C@H]1C[C@H]2[C@@H]3CCC4=CC(=O)C=C[C@]4(C)[C@@]3(F)[C@@H](O)C[C@]2(C)[C@@]1(O)C(=O)COP(=O)(O)O`: the Potency entry in assay [1], in assay [2], in assay [3] and in assay [4] was “inactive” throughout.
Regarding `C=COCCCCO`, the Potency entry in assay [1], in assay [2], in assay [3] and in assay [4] was “inactive” throughout.
With `O=C(O)C[C@H](O)C[C@H](O)/C=C/c1c(C2CC2)nc2ccccc2c1-c1ccc(F)cc1`, in assay [1], the activity, negative = inhibition was -0.67% [at 23.6 µM]. In addition, the activity change, negative = inhibition in assay [2] was -2.86% [at 23.6 µM]; in assay [3], 8.09% [at 23.8 µM]; in assay [4], -1.12% [at 23.6 µM].
As for `OCCCCl`, the Potency result in assay [1], in assay [2], in assay [3] and in assay [4] was “inactive” each time.
Turning to `O=C(O)Cc1ccccc1Nc1c(Cl)cccc1Cl`, the Potency entry in assay [1], in assay [2], in assay [3] and in assay [4] was “inactive” in each case.
In the case of `COc1ccc([C@@H]2CC(=O)c3c(O)cc(O[C@@H]4O[C@H](CO[C@@H]5O[C@@H](C)[C@H](O)[C@@H](O)[C@H]5O)[C@@H](O)[C@H](O)[C@H]4O)cc3O2)cc1OC`, the Potency result in assay [1], in assay [2], in assay [3] and in assay [4] was “inactive” throughout.
As for `Cc1cc(OCCOCC[N+](C)(C)Cc2ccccc2)ccc1C(C)(C)CC(C)(C)C`, the Potency is 39.7 µM (active) and 17.4 µM (active) in assay [1]; 56.1 µM (active) and 30.9 µM (active) in assay [2]; 14.1 µM (active) and 8.71 µM (active) in assay [3]. In addition, the Potency entry in assay [4] was “inactive”.
Turning to `CCCCC(CC)COC(=O)COc1cc(Cl)c(Cl)cc1Cl` (stereo not given), the Potency result in assay [1], in assay [2], in assay [3] and in assay [4] was “inactive” in each case.
For `O=CN(CCO)CCO`, the Potency entry in assay [1], in assay [2], in assay [3] and in assay [4] was “inactive” each time.
For `Cc1ccc(O)c(C(C)(C)C)c1`, the Potency result in assay [1], in assay [2], in assay [3] and in assay [4] was “inactive” throughout.
For `C=C1c2cccc(O)c2C(O)=C2C(=O)[C@]3(O)C(O)=C(C(N)=O)C(=O)[C@@H](N(C)C)[C@@H]3[C@@H](O)[C@H]12`, the Potency result in assay [1], in assay [2], in assay [3] and in assay [4] was “inactive” throughout.
In the case of `CC(C)C(=O)OCc1ccccc1`, the Potency entry in assay [1], in assay [2], in assay [3] and in assay [4] was “inactive” each time.
For `O=[N+]([O-])c1ccc(NCCO)c(OCCO)c1`, the Potency entry in assay [1], in assay [2], in assay [3] and in assay [4] was “inactive” throughout.
`CC(C)C1=CC2=CC[C@@H]3[C@](C)(CCC[C@@]3(C)C(=O)O)[C@H]2CC1`: the Potency result in assay [1], in assay [2], in assay [3] and in assay [4] was “inactive” each time.
As for `CCCCCCCCCCl`, the Potency result in assay [1], in assay [2], in assay [3] and in assay [4] was “inactive” throughout.
Turning to `OCCOc1ccc(OCCO)cc1`, the Potency entry in assay [1], in assay [2], in assay [3] and in assay [4] was “inactive” in each case.
With `COC(=O)c1ccccc1C(=O)O`, the Potency entry in assay [1], in assay [2], in assay [3] and in assay [4] was “inactive” throughout.
For `O=[N+]([O-])c1ccc(F)cc1F`, the Potency result in assay [1], in assay [2], in assay [3] and in assay [4] was “inactive” in each case.
Turning to `O=c1[nH]c2ccc(S(=O)CCN3CCC(Cc4ccc(F)cc4)CC3)cc2o1` (stereo not given), the Potency in assay [1] is 6.33 µM (active); in assay [2], 5.64 µM (active); in assay [3], 1.12 µM (active); in assay [4] it was 35.6 µM (active).
As for `C=CC(=O)OCCOCCOCC`, the Potency entry in assay [1], in assay [2], in assay [3] and in assay [4] was “inactive” in each case.
Turning to `CCCCOC(=O)CCCCCCCCC(=O)OCCCC`, the Potency entry in assay [1], in assay [2], in assay [3] and in assay [4] was “inactive” in each case.
For the compound `CN(C)c1ccc(C(=C2C=CC(=[N+](C)C)C=C2)c2ccc(N(C)C)cc2)cc1`, the Potency was 70.6 µM (active) in assay [1]; 25.1 µM (active) and 35.6 µM (active) and 30.9 µM (active) in assay [2]; 19.9 µM (active) and 44.8 µM (active) and 15.5 µM (active) in assay [3]. Besides, in assay [4], the Potency result is “inactive”.
For the compound `C=CCCCCCCCCCC`, the Potency entry in assay [1], in assay [2], in assay [3] and in assay [4] was “inactive” in each case.
For the compound `CC(=O)c1ccccc1`, the Potency result in assay [1], in assay [2], in assay [3] and in assay [4] was “inactive” throughout.
For the compound `COC(C)(C)CCCC(C)CC=O` (stereo not given), the Potency entry in assay [1], in assay [2], in assay [3] and in assay [4] was “inactive” each time.
Take `O[C@@H](c1cc(C(F)(F)F)nc2c(C(F)(F)F)cccc12)[C@H]1CCCCN1`: the Potency entry in assay [1], in assay [2], in assay [3] and in assay [4] was “inactive” each time.
Regarding `O=C(O)Cc1c[nH]c2ccccc12`, the Potency result in assay [1], in assay [2], in assay [3] and in assay [4] was “inactive” in each case.
With `CCCCCCCCC=O`, the Potency result in assay [1], in assay [2], in assay [3] and in assay [4] was “inactive” throughout.
Turning to `C=C1C2CCC(C2)C1(C)C` (stereo not given), the Potency entry in assay [1], in assay [2], in assay [3] and in assay [4] was “inactive” each time.
Regarding `O=C(O)CN(CCOCCOCCN(CC(=O)O)CC(=O)O)CC(=O)O`, the activity, negative = inhibition in assay [1] is -1.41% [at 0.435 µM]. Further, the activity change, negative = inhibition is -0.554% [at 0.435 µM] in assay [2], 2.07% [at 0.439 µM] in assay [3] and -0.252% [at 0.435 µM] in assay [4].
`c1ccc(Oc2ccccc2)cc1`: the Potency entry in assay [1], in assay [2], in assay [3] and in assay [4] was “inactive” throughout.
Take `CCCCCCCCOCCC#N`: the Potency result in assay [1], in assay [2], in assay [3] and in assay [4] was “inactive” in each case.
Turning to `CCOC(=O)c1ccc(OC(=O)CCCCCN=C(N)N)cc1`, the call in assay [1], in assay [2], in assay [3] and in assay [4] was inactive.
For the compound `C=CCc1ccc(O)c(OC)c1`, the Potency entry in assay [1], in assay [2], in assay [3] and in assay [4] was “inactive” throughout.
Take `CCCCC(=O)O`: the Potency result in assay [1], in assay [2], in assay [3] and in assay [4] was “inactive” each time.
Consider `C1CC(COCC2CO2)CCC1COCC1CO1` (stereo not given), for which the Potency result in assay [1], in assay [2], in assay [3] and in assay [4] was “inactive” each time.
`Fc1ccccc1[C@@H](F)COC1CCC(Nc2ncnc3[nH]ncc23)CC1` (stereo not given in full): the Potency entry in assay [1], in assay [2], in assay [3] and in assay [4] was “inactive” throughout.
As for `CC(=O)OCCN(CCOC(C)=O)c1ccc(N=Nc2ccc([N+](=O)[O-])cc2C#N)cc1`, the Potency result in assay [1], in assay [2], in assay [3] and in assay [4] was “inactive” each time.
`CC[C@@]1(O)C(=O)OCc2c1cc1n(c2=O)Cc2cc3c(CN(C)C)c(O)ccc3nc2-1`: the Potency result in assay [1], in assay [2], in assay [3] and in assay [4] was “inactive” throughout.
As for `CCNc1ccccc1`, the Potency result in assay [1], in assay [2], in assay [3] and in assay [4] was “inactive” in each case.
Turning to `CC(=O)NCCO`, the Potency entry in assay [1], in assay [2], in assay [3] and in assay [4] was “inactive” in each case.
Take `CCCCOCCOCCO`: the Potency result in assay [1], in assay [2], in assay [3] and in assay [4] was “inactive” each time.
Take `CCCCc1nc2cccnc2n1Cc1ccc(-c2ccccc2-c2nnn[nH]2)cc1`: the Potency result in assay [1], in assay [2], in assay [3] and in assay [4] was “inactive” each time.
As to `CCCCCC(C)O` (stereo not given), the Potency entry in assay [1], in assay [2], in assay [3] and in assay [4] was “inactive” throughout.
With `CCC(=O)Oc1ccc(/C(CC)=C(\CC)c2ccc(OC(=O)CC)cc2)cc1`, the Potency result in assay [1], in assay [2], in assay [3] and in assay [4] was “inactive” each time.
As for `Nc1ncnc2nc[nH]c12`, the Potency result in assay [1], in assay [2], in assay [3] and in assay [4] was “inactive” in each case.
For the compound `C/C=C(\C)C(=O)OCc1ccccc1`, the Potency result in assay [1], in assay [2], in assay [3] and in assay [4] was “inactive” in each case.
With `O=C(O)c1cccc(C(=O)O)n1`, the Potency entry in assay [1], in assay [2], in assay [3] and in assay [4] was “inactive” each time.
On to `CC/C=C\C/C=C\C/C=C\CCCCCCCC(=O)OCC`, for which the Potency result in assay [1], in assay [2], in assay [3] and in assay [4] was “inactive” throughout.
As for `CC(=O)OCCOC(C)=O`, the Potency entry in assay [1], in assay [2], in assay [3] and in assay [4] was “inactive” in each case.
For the compound `CC/C=C\CC/C=C/C(OCC)OCC`, the Potency entry in assay [1], in assay [2], in assay [3] and in assay [4] was “inactive” each time.
